In PubChem BioAssay:
This is one part of the list. Active and inactive are the calls of the source. Unless noted, no rule for the calls is given here.

What was measured:
[1] = biological target: Regulator of G-protein signaling 16 (Homo sapiens) (UniProt O15492); assay: modulators of RGS–Galpha-o binding, primary screen, biochemical, multiplexed beads, flow cytometry, RGS4/7/8/16/19 (AID 1504); conditions: multiplexed bead flow cytometry, measured here: RGS16 interaction, at 10 µM;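 also: fluorescently labeled Galpha-o bound to GDP with aluminium fluoride binding biotinylated RGS beads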
[2] = biological target: Regulator of G-protein signaling 19 (Homo sapiens) (UniProt P49795); assay: as above; conditions: multiplexed bead flow cytometry, measured here: RGS19 interaction, at 10 µM
[3] = biological target: Regulator of G-protein signaling 4 (Homo sapiens) + Guanine nucleotide-binding protein G(o) subunit alpha (Homo sapiens) (UniProt P49798+P09471); assay: as above; conditions: multiplexed bead flow cytometry, at 10 µM
[4] = biological target: Regulator of G-protein signaling 7 (Homo sapiens) (UniProt P49802); assay: as above; conditions: multiplexed bead flow cytometry, measured here: RGS7 interaction, at 10 µM
[5] = biological target: Regulator of G-protein signaling 8 (Homo sapiens) (UniProt P57771); assay: as above; conditions: multiplexed bead flow cytometry, measured here: RGS8 interaction, at 10 µM
[6] = disruption of biotin probe capture by avidin, counter-screen for RGS protein interaction modulators, biochemical, flow cytometry, bead-based (AID 1783;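 active = inhibition above 50%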;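 as to inhibition: median green fluorescence of gated singlet beads compared with DMSO control wells; 0% = DMSO wells and 100% = complete loss of bead fluorescence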); conditions: streptavidin beads, fluorescein-biotin binding; at 10 µM, stronger effect = higher value
[7] = biological target: Guanine nucleotide-binding protein G(o) subunit alpha (Homo sapiens) (UniProt P09471); assay: RGS8-Galphao binding modulators, confirmation, biochemical, multiplexed bead flow cytometry, single concentration (AID 1836; in the data active = binding response below about 72% or above about 130%; inactive = in between;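 also: Galphao activated as GDP AlF4 complex before binding bead RGS8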); conditions: bead-based flow cytometry RGS8-Galphao binding, fluorescence; at 10 µM; actives lie on both sides
[8] = biological target: Guanine nucleotide-binding protein G(o) subunit alpha (Homo sapiens) (UniProt P09471); assay: RGS7-Galphao binding modulators, confirmation, biochemical, multiplexed bead flow cytometry, single concentration (AID 1837; in the data active = response below about 75% or above about 130%; inactive = in between;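 also: fluorescent Galphao activated with GDP and aluminum fluoride binding bead-coupled RGS7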); conditions: bead-based flow cytometry RGS7-Galphao binding; at 10 µM; actives lie on both sides
[9] = biological target: Regulator of G-protein signaling 16 (Homo sapiens) + Guanine nucleotide-binding protein G(o) subunit alpha (Homo sapiens) (UniProt O15492+P09471); assay: modulators of RGS16-Galphao protein binding, confirmation, biochemical, single concentration, multiplexed bead flow cytometry (AID 1838; in the data active = response below about 74% or above about 130%; inactive = in between;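 also: Galphao activated as the GDP aluminium fluoride complex binding bead-coupled RGS16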); conditions: bead-based flow cytometry, at 10 µM, actives lie on both sides
[10] = biological target: Guanine nucleotide-binding protein G(o) subunit alpha (Homo sapiens) (UniProt P09471); assay: modulators of RGS4-Galphao protein binding, confirmation, biochemical, single concentration, multiplexed bead flow cytometry (AID 1840; in the data active = binding response below about 74% or above about 130%; inactive = in between); conditions: at 10 µM, actives lie on both sides
[11] = biological target: Guanine nucleotide-binding protein G(o) subunit alpha (Homo sapiens) + Regulator of G-protein signaling 19 (Homo sapiens) (UniProt P09471+P49795); assay: regulators of RGS19-Galphao binding, confirmation, biochemical, single point, multiplexed bead flow cytometry (AID 1841; in the data active = response below about 50% or above about 160%; inactive = in between;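 also: 100% = no compound control and 0% = blank background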); conditions: bead-based flow cytometry RGS19-Galphao binding; at 10 µM; actives lie on both sides
[12] = biological target: Ras-related C3 botulinum toxin substrate 1 (Homo sapiens) (UniProt P63000); assay: wildtype Rac1 GTP binding inhibitors, dose response, biochemical, multiplex bead flow cytometry (AID 1340;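 active = dose curve with midpoint inside tested range, moderate steepness, plateau gap beyond fit error, low compound glow and bead-link interference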); conditions: GST-Rac1 beads, Bodipy-FL-GTP binding; at 100 µM (top of the series) unless noted

Regulator of G-protein signaling 16 (Homo sapiens) + Guanine nucleotide-binding protein G(o) subunit alpha (Homo sapiens), sequence (O15492 whole entry, looked up): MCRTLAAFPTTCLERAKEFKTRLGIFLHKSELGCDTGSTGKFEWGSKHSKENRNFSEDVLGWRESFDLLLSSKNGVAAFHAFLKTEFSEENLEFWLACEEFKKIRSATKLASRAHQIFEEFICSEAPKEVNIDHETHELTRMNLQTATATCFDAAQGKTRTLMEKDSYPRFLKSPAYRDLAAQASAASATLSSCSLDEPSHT
Regulator of G-protein signaling 16 (Homo sapiens) + Guanine nucleotide-binding protein G(o) subunit alpha (Homo sapiens), sequence (P09471 whole entry, looked up): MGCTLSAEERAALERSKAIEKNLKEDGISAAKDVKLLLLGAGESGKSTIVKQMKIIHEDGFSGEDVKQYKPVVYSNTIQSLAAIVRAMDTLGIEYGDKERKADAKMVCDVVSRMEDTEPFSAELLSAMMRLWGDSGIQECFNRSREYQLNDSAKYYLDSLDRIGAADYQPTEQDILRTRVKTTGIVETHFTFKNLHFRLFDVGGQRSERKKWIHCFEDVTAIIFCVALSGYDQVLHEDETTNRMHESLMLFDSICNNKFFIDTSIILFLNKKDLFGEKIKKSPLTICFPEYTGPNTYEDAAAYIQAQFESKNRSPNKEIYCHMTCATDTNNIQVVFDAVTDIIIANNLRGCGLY
Guanine nucleotide-binding protein G(o) subunit alpha (Homo sapiens) + Regulator of G-protein signaling 19 (Homo sapiens), sequence (P09471 whole entry, looked up): as above
Guanine nucleotide-binding protein G(o) subunit alpha (Homo sapiens) + Regulator of G-protein signaling 19 (Homo sapiens), sequence (P49795 whole entry, looked up): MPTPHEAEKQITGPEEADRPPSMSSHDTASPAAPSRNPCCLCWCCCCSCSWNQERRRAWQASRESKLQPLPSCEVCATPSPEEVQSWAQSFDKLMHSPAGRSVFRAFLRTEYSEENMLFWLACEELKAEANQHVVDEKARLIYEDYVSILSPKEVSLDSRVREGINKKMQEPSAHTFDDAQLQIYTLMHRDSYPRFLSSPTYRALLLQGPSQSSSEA
Regulator of G-protein signaling 4 (Homo sapiens) + Guanine nucleotide-binding protein G(o) subunit alpha (Homo sapiens), sequence (P09471 whole entry, looked up): as the sequence (P09471 whole entry, looked up) above
Regulator of G-protein signaling 4 (Homo sapiens) + Guanine nucleotide-binding protein G(o) subunit alpha (Homo sapiens), sequence (P49798 whole entry, looked up): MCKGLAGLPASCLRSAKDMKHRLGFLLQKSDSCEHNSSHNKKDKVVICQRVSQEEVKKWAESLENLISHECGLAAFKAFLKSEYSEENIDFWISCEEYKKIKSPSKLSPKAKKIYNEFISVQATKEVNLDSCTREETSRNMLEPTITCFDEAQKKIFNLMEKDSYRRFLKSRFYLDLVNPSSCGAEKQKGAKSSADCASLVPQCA
Guanine nucleotide-binding protein G(o) subunit alpha (Homo sapiens), sequence (P09471 whole entry, looked up): as the sequence (P09471 whole entry, looked up) above

Row | Compound | RGS16–Galpha-o binding response [1] [%] | RGS19–Galpha-o binding response [2] [%] | RGS4–Galpha-o binding response [3] | RGS7–Galpha-o binding response [4] [%] | RGS8–Galpha-o binding response [5] [%] | outcome [6] | binding response (% of control) [7] | response (percent of control binding) [8] | response (% of control binding) [9] | binding response (% of control) [10] | response (percent of control binding) [11] | inhibition [6] | GTP binding signal, raw median fluorescence (lower = inhibition) (MCF (arbitrary fluorescence units)) [12]
1 | O=C(Nc1ccc(-n2ccnc2P(=O)(O)c2ccccc2)cc1)c1ccccc1Br | 143 | 394 | 138% (active) | 152 | 105 | inactive | 114% (inactive) | 135% [activator] (active) | 118% (inactive) | 129% [activator] (active) | 139% (inactive) | – | –
2 | Cc1ccccc1CS(=O)(=O)CC1(O)CCN(C(=O)c2cccc(C(F)(F)F)c2)CC1 | 106 | 115 | 110% (active) | 157 | 100 | – | 104% (inactive) | 105% (inactive) | 102% (inactive) | 105% (inactive) | 78.9% (inactive) | 2.5% (inactive) | –
3 | O=C1CCC(=O)N(O)CCCCCNC(=O)CCC(=O)N(O)CCCCCNC(=O)CCC(=O)N(O)CCCCCN1 | 40.8 | 4280 | 52.2% (active) | -117 | 55.9 | – | 53.5% (active) | 59.4% (active) | 45.6% (active) | 61.5% (active) | 62.2% (inactive) | -0.3% (inactive) | –
4 | Cc1cccc(N=Cc2[nH]c3ccc(Br)c(Cl)c3c2O)c1 | – | – | – | – | – | – | – | – | – | – | – | – | 240
5 | CCCC(=O)N=c1sc2cccc(F)c2n1C | 76.5 | 14800 | 58.4% (active) | 18 | 37.2 | – | – | – | – | – | – | – | –
6 | CC(C)Cc1nc(Nc2ccc(S(=O)(=O)N3CCCC3)cc2)c2nnn(Cc3ccccc3)c2n1 | 260 | 48.9 | 135% (active) | 137 | 141 | – | 94.8% (inactive) | 91.8% (inactive) | 91.9% (inactive) | 90.6% (inactive) | 95.9% (inactive) | 1.3% (inactive) | –
7 | Cc1cn2c(nc(=O)c3cccnc32)s1 | – | – | – | – | – | – | – | – | – | – | – | – | 126
8 | COc1ccc(C(=O)NNc2cc(C)nc(NNC(=O)c3ccc(OC)cc3)n2)cc1 | 4.94 | 167 | 79.6% (active) | 72.3 | 54 | – | 108% (inactive) | 115% (inactive) | 111% (inactive) | 110% (inactive) | 107% (inactive) | 1.4% (inactive) | –
9 | Cc1ccc(OCC(O)CN2CCN(CC(O)COc3ccc(C)cc3Cl)CC2)c(Cl)c1 (stereo not drawn) | 367 | 114 | 139% (active) | 127 | 165 | – | – | – | – | – | – | – | –
10 | CSc1ccc(CN2C(=O)NC3(CCCCCC3)C2=O)cc1 | 99.1 | 1890 | 106% (active) | 219 | 97.9 | – | 96.3% (inactive) | 94.7% (inactive) | 96.5% (inactive) | 97.1% (inactive) | 108% (inactive) | -1.7% (inactive) | –
